Test results published in PubChem BioAssay AID1845225 (National Center for Advancing Translational Sciences (NCATS), 2023).
Inconclusive results are not listed. Active and inactive are the calls of the source. The call rests on the fitted dose curve; in most records, active means well fitted curve in the direction sought with a large enough effect; inconclusive means small, poorly fitted or top-dose-only effect, or effect the other way, or another doubt; inactive means no such curve, though single readings can be large or run the other way.

Assay: Confirmatory redox qHTS assay for identification of artifact compounds.
Conditions: Amplex Red/HRP redox cycling with DTT, fluorescence; series mostly up to 39 µM
Text: PI: Alexander Tropsha Ph.D. UNC Eshelman School of Pharmacy University of North Carolina, Chapel Hill, North Carolina Hits from high-throughput screening (HTS) of chemical libraries are often false positives due to their interference with the assay detection technology. In response to this problem, we generated the largest publicly available library of chemical liabilities and developed a free webtool to predict HTS artifacts, both of which are described herein. More specifically, we generated, curated, and integrated HTS datasets for thiol reactivity, redox activity, and luciferase (firefly and nano) activity. Using these curated datasets, we developed and validated several Quantitative Structure-Interference Relationship (QSIR) models to predict nuisance behavior. […] These models were employed for virtual profiling of the National Center for Advancing Translational Science's (NCATS) in-house library, and 256 compounds for each assay were selected for the experimental validation of nuisance behavior. The BA for these external predictions ranged from 58 to 78% for compounds within the applicability domains of the models. […] The models developed in this study, along with aggregation models previously developed by our group (SCAM Detective) were implemented in "Liability Predictor," an online tool which may be used as part of chemical library design or for triaging HTS hits. Both the models and the curated datasets are publicly available at https://liability.mml.unc.edu/.
PROTOCOL TABLE SEQUENCE No. (e.g., 1, 2, 3, etc.); […] (e.g., Cells, Incubation, Reagent, etc.); VALUE; DESCRIPTION. 1; Reagent; 3 uL; Amplex Red and HRP mixture. 2; Compounds and control; 16 nL; Kalypsis pin tool (Wako USA) equipped with a 1536-well pin head. 3; Incubation; 15 min. 4; Reagent; 1 uL; […]. 5; Incubation; 30 min. 6; Detection; Fluorescence, ViewLux microplate reader, 525 nm excitation, 598 nm emission. NOTES (numbers refer to Sequence numbers above) 1. 3 uL of a mixture containing Amplex Red (25 uM final concentration) and horseradish peroxidase (HRP; 250 mU/mL final concentration) in assay buffer (HBSS) was dispensed into all wells of a 1536-well assay plate (solid-bottom black plate; Greiner Bio One, Monroe, NC). 2. […] 3. 15 min. incubation at room temperature protected from light. 4. 1 uL of DTT (prepared fresh; final concentration 250 uM) was dispensed for a final assay volume of 4 uL. 5. Plates were centrifuged (121xg, 15 seconds) and incubated for 30 minutes at room temperature protected from light. 6. Samples were read for fluorescence (Ex/Em = 525(20)/598(25) nm) on a ViewLux CCD imager (PerkinElmer). Data were normalized to DMSO (0% activity) and DA3003 (10 uM final concentration; 100% activity) and the resulting percent inhibition data were fitted to a 4-parameter Hill equation using NCATS in-house software.

outcome, inactive:
CC(C)c1nn2c(=O)cc(COC(=O)c3cccc(NC(=O)COc4ccc(F)cc4)c3)nc2s1
CCOc1ccc(CCNC(=O)c2cnc3c(-c4ccccc4)c(C)nn3c2C)cc1OCC
O=C1C2C3CCCC3=C3CCCC3C2C(=O)N1c1ccc(Cl)cc1 (stereo not given)
O=C(CCn1c(=O)c2cccn2c2cccnc21)N1CCN(c2ccccc2F)CC1
COc1ccccc1CNC(=O)CCC(=O)N1Cc2ccccc2Oc2ncccc21
Cc1cc(C)cc(-n2ccn(Cc3ccc(F)cc3)c(=O)c2=O)c1
Cc1cc(NC(=O)c2ccc([S+](=O)([O-])NCc3ccc(Cl)c(Cl)c3)cc2)no1
CCC(CC)c1nn2c(=O)cc(COc3ccc(NC(=O)c4ccccc4C)cc3)nc2s1
CCOc1ccc(OCC)c(NS(=O)(=O)c2c(C)[nH]c(=O)[nH]c2=O)c1
COc1cc(OC)c(NC(=O)C(c2ccccc2)N2Cc3ccccc3C2=O)cc1Cl (stereo not given)
O=C(Nc1ccc(Cl)cc1)N1CCC(c2ccccc2)C1 (stereo not given)
COc1ccc(N2CC(NC(=O)c3ccco3)CC2=O)cc1 (stereo not given)
COc1ccc(N2CCN(Cc3cc(=O)oc4ccc(OC)cc34)CC2)cc1
CN(C(=O)CSc1nc2ccc(NC(=O)c3cccs3)cc2s1)c1ccccc1
Cc1nc(-c2ccccc2C(C)C)nc(NCc2ccc(-c3cccnc3)cc2)c1C
O=C(Nc1cc2c(cc1C(=O)c1ccccc1Cl)OCCO2)c1ccc(Br)cc1
COc1cc2c(NC3CCN(C)CC3)nc(N3CCCN(C)CC3)nc2cc1OCCCN(C)C
COc1ccccc1Cn1c(CNS(=O)(=O)c2ccc3c(c2)CCCC3)nc2cccnc21
COc1cc2c(NC3CCN(C)CC3)nc(N3CCCN(C)CC3)nc2cc1OCC1CCCNC1 (stereo not given)
FC(F)(F)c1ccccc1-c1nc(NCC23CC4CC(CC(C4)C2)C3)c2ccccc2n1
COc1cc2c(NC3CCN(C)CC3)nc(N3CCN(C)CC3)nc2cc1OCCOCCN(C)C
CC(O)COCC1OC2OC3C(COCC(C)O)OC(OC4C(COCC(C)O)OC(OC5C(COCC(C)O)OC(OC6C(COCC(C)O)OC(OC7C(COCC(C)O)OC(OC8C(COCC(C)O)OC(OC1C(OCC(C)O)C2OCC(C)O)C(OCC(C)O)C8OCC(C)O)C(OCC(C)O)C7OCC(C)O)C(OCC(C)O)C6OCC(C)O)C(OCC(C)O)C5OCC(C)O)C(OCC(C)O)C4OCC(C)O)C(OCC(C)O)C3OCC(C)O (stereo not given)
Cc1ccc(NS(=O)(=O)c2ccc3c(c2)CCN(C(=O)C(F)(F)F)C3)cc1C
COc1ccc(N2C(=O)c3ccccc3C2=O)cc1
CC(C)C[C@H](NC(=O)[C@@H](Cc1c[nH]c2ccccc12)NC(=O)[C@H](Cc1ccc(O)cc1)NC(=O)[C@H](CO)NC(=O)[C@H](Cc1c[nH]c2ccccc12)NC(=O)[C@H](Cc1cnc[nH]1)NC(=O)[C@@H]1CCC(=O)N1)C(=O)N[C@@H](CCCN=C(N)N)C(=O)N1CCC[C@@H]1C(=O)NCC(N)=O
CCc1ccc(CN(Cc2ccco2)C(=O)c2ccc(OC)cc2)cc1
Cc1cccc(C(=O)NCCc2nc3ccccc3n2CCC(C)C)c1
CCCCCCCCOc1ccc(C(=O)O)cc1
COc1ccc(C(=O)Nc2ccc(-n3nncc3-c3ccccc3)cc2)cc1OC
CC(=O)N1CCC(C(=O)Nc2nnc(C(C)C)s2)CC1
COc1ccc(C(CNC(=O)c2oc3cc(C)c(C)cc3c2C)N2CCCCC2)cc1 (stereo not given)
O=C(NC1CCCCCC1)c1ccc(CS(=O)c2ccc(Br)cc2)o1 (stereo not given)
Cc1ccc(C)c(NC(=O)CN2CCCN(Cc3cccc(Cl)c3)S2(=O)=O)c1
COc1ccccc1CNC(=O)CCCn1c(=O)c2ccccc2n(CC(=O)Nc2ccc(C)cc2Cl)c1=O
Clc1ccccc1CNc1ncnc2nc[nH]c12
CC(C)Oc1ccc(CNC(=O)Cc2ccc(NC(=O)N3CCSc4ncccc43)cc2)cc1
COc1cccc(-c2nc3cc(NC(=O)c4cccnc4)ccc3o2)c1
CCOc1ccc(C(=O)N2CCC(c3nc(-c4ccc(S(=O)(=O)N5CCCC5)cc4)no3)CC2)cc1
Cc1cc2c(s1)c1cnn(Cc3cc(F)c(Cl)cc3Cl)c(=O)c1n2C

Redox activity vs DA3003, inactive:
CCCCCC(O)/C=C/C=C\CCCCCCCC(=O)O (stereo not given) -1.07% [at 0.303 µM]
